# About 83,000 compounds went through this panel and 20% of them were active in at least one assay; those are over-represented in the sample as a whole.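 48-hour exposure, single concentration, 96-well plates; percent growth endpoint where 0 means no net growth. Active: below 10.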 Active and inactive are the calls of the source.
# Test system: CCRF-CEM leukemia
# Assay: NCI-60 one-dose screen, 48 h (100 = growth as untreated, 0 = no growth, -100 = all killed)
# Conditions: 10 µM unless noted
row,Structure (SMILES),growth
1,COc1ccc2c(c1)C(=O)c1c-2c(=O)n(CCCCCCC(=O)NO)c2ccccc12,-7.49% (active)
2,CCC(C)(C)C(=O)O[C@H]1C[C@@H](C)C=C2C=C[C@H](C)[C@H](CC[C@@H]3C[C@@H](O)CC(=O)O3)[C@H]21,62.5% (inactive)
3,CCC1=C(c2ccc(OC)cc2)C(C)(C)Oc2c1ccc(O)c2CN1CCCC1,21.2% (inactive)
4,CCCCCCCCCCCCCCCCCC1=NC(C)(C)CN1CCO,-42.9% (active)
5,O=C(Nc1ccc(Cl)cc1)Nc1ccc(Nc2nncc3ccccc23)cc1,13.1% (inactive)
6,COc1cc(C2C=C(c3ccc(C)cc3)Nc3nc(SC)[nH]c(=O)c32)ccc1Oc1ccnc2cc(Cl)ccc12 (stereo not drawn),67.5% (inactive)
7,C=C(C[C@@](O)(C(=O)Oc1ccccc1)C(=O)C1CCCCC1)c1ccccc1,95.4% (inactive)
8,CCCCCCCC1(C)NC(=O)NC1=O (stereo not drawn),94.2% (inactive)
9,CCOC(=O)c1c(C)c(C(=O)OCC)n(C)c1C,84.9% (inactive)
10,COc1ccc(-c2cncn2-c2ccc(-c3nc4cc(OC)c(OC)c(OC)c4s3)cc2)cc1N,45.9% (inactive)
11,CCc1[nH]nc(-c2ccc(OC)cc2)c1-c1ccccc1OCCN(CC)CC,84.5% (inactive)
12,COc1ncc(-c2ccc3nccc(C#CCN4CCN(S(C)(=O)=O)CC4)c3c2)cc1NS(=O)(=O)c1ccc(F)cc1F,-7.81% (active)
13,COc1ccc2c(c1)C(=O)c1c-2c(OCCCN(C)C)nc2cc(Br)ccc12,-27.6% (active)
14,N#Cc1c(N)[nH]c(S)c1C#N,102% (inactive)
15,CC(O)c1nc2c(c(=O)n(C)c(=O)n2C)n1C (stereo not drawn),96.3% (inactive)
16,Cc1ccc(NC(=O)Nc2ccc(-c3cccnc3)cc2N2CCC(CO)CC2)cc1,34.7% (inactive)
17,CCCCCCCCCCCCCCCCN=C(CC(=O)O)C(=O)O,86.1% (inactive)
18,COc1ccc(CCN2CCCN3C2=Nc2ccccc2S3(=O)=O)cc1,19.4% (inactive)
19,Cc1nnc(Nc2ccc(NC(=O)Nc3ccc(Cl)cc3)cc2)c2ccccc12,11% (inactive)

row,Structure (SMILES),growth
1,CCCCCCCCCCSc1ncnc2nc[nH]c12,57.9% (inactive)
2,C=C(C[C@](O)(C(=O)/C=C/c1ccc(Cl)cc1)C(=O)OC)c1ccccc1,40.8% (inactive)
3,O=C(/C=C/c1ccccc1Cl)c1ccc(O)cc1,30.6% (inactive)
4,CC(=O)NC1(C(=O)O)CCCC1,96.4% (inactive)
5,CCOC(=O)c1cc(-c2cccnc2)nc2c(Cl)cc(Cl)cc12,88.9% (inactive)
6,CN1C(=O)/C(=C/c2nc(-c3cccc(F)c3)n3ccccc23)c2ccccc21,88.9% (inactive)
7,O=C1C(=O)c2ccc(Br)cc2-c2cc(Br)ccc21,10.1% (inactive)
8,CCN1CCN(c2cc(-c3cn[nH]c3-c3cc(C)cc(OC)c3)nc(-c3cccnc3)n2)CC1,84.5% (inactive)
9,ClC1=C(Cl)C(Cl)=C(Cl)C1=C/C=C/c1ccccc1,-21.4% (active)
10,O=C(CN1CCCCC1)Sc1nnc2sc3ccccc3n12,104% (inactive)
11,CN1CCN(Cc2ccc(NC(=O)c3[nH]ncc3Nc3ccnc4ccnn34)cc2)CC1,54.6% (inactive)
12,CC1=CC(=O)C(C(C)=Nc2ccccc2Cl)C(=O)O1 (stereo not drawn),89.2% (inactive)
13,CSc1ncc2ncn(C3OC(CO)C(O)C3O)c2n1 (stereo not drawn),99% (inactive)
14,COc1ccc2nc3cc(Cl)ccc3c(Nc3cc(C(C)C)c(O)cc3C)c2c1,-25.9% (active)
15,c1cnc2ccc3ncccc3c2c1,98.9% (inactive)
16,O=C(Nc1ccc(Cl)cc1)Nc1ccc(Oc2nncc3ccccc23)cc1,8.7% (active)
17,CCCCCCCC/C=C/CCCCCCCC1=NC(C)(C)CN1CCO,-38.9% (active)
18,CN(CC(=O)N(Cc1ccc(C2CCCCC2)cc1)c1ccc(C(=O)O)cc1)S(=O)(=O)c1c(F)c(F)c(F)c(F)c1F,-28.2% (active)
19,CCN(CC)CCCNCCCNc1cc(OC)cc2cccnc12,88.9% (inactive)

# From PubChem BioAssay (NCI)
